HepG2 viability: HepG2 cytotoxicity, counter-screen for TGF-b inhibitors. AID 588856. 410,000 compounds, 0.76% hits. HepG2 CAGA-GFP viability, ATP luminescence, 18 h. Potency, µM (highest dose often 46.1 µM), actives largely listed as cytotoxic
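CellTiter-Glo luminescence gave cytotoxicity after 18 hours at 37 degrees C. The cells were HepG2 CAGA-GFP in 1% FBS DMEM, stimulated with 500 pg/mL TGF-beta after compound addition. %Activity was normalised to no-cell wells (complete cell-killing) and DMSO (no toxicity), and curves were fitted and classified.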
TDP1 block: blocks human tyrosyl-DNA phosphodiesterase 1. Q9NUW8. recombinant TDP1, AlphaScreen DNA substrate cleavage. Potency, µM (highest dose often 130 µM), hits mostly inhibitors. 350,000 compounds, 0.28% hits; also: nearly all actives have a fitted effect of over 40% in size
Target sequence (Q9NUW8 whole entry, looked up): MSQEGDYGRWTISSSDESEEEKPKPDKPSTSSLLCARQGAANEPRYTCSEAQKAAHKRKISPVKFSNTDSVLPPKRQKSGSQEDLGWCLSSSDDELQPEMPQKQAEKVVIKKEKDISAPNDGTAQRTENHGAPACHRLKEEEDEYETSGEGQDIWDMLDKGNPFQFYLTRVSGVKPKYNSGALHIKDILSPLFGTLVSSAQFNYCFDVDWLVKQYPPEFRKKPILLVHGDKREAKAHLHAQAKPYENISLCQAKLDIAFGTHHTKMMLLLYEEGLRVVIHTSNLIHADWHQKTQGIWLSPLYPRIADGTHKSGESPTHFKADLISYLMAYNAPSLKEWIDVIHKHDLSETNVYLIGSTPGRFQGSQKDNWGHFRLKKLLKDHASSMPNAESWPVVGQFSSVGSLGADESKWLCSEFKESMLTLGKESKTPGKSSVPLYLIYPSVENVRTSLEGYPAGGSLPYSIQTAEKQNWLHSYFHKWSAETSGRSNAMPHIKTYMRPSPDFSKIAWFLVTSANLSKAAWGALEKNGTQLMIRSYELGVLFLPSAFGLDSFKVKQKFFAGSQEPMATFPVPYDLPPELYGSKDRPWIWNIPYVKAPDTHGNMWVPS
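Steps: enzyme plus compound, 15 min RT; add biotin/phosphotyrosine-FITC oligonucleotide (15 nM final), react 5 min; add donor/acceptor beads (10 ug/ml final), 10 min; read AlphaScreen. Tdp1 at 1 nM final.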
TGFb inhibitor: inhibitors of TGF-b signaling. HepG2 CAGA-GFP TGF-b/SMAD3 reporter, GFP fluorescence, 18 h; TGF-beta stimulated, 500 pg/mL final. 410,000 compounds, 1.2% hits. Potency, µM (series often up to 46.1 µM), actives largely listed as inhibitors; also: nearly all actives have a fitted effect of over 65% in size
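Per well, imaged GFP fluorescence of HEPG2 CAGA-GFP cells gives the signal; cells get compound, then TGF-beta (500 pg/mL final), 18 h at 37 degrees C; %Activity versus -TGF-beta and +DMSO controls.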
IL-1B inflam inh: inflammasome signaling inhibition, IL-1 beta readout. THP-1 LPS/ATP IL-1B secretion, AlphaLISA, 16 h; hits give low values. 360,000 compounds, 4.7% hits. activity change, % at 57.5 µM. AID 743279; in the data active = activity change below about -50%; inconclusive = mostly about -30% to -49%
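Secreted IL-1B measured by AlphaLISA bead assay after 16 h compound exposure of THP-1 cells; compounds (final up to 57.5 uM) added 1 h before LPS (250 ng/mL) and ATP (1.25 mM) stimulation; lower signal means less secretion.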
TDP1 cell noCPT: qHTS for Inhibitors of human tyrosyl-DNA phosphodiesterase 1 (TDP1): qHTS in cells in absence of CPT. Potency, µM (titrated, usually from 46.2 µM), most hits filed as inhibitors. DT40 Tdp1-/- hTDP1 cells, no CPT, ATP luminescence, 48 h. 420,000 compounds, 15% hits; also: nearly all actives have a fitted effect of over 55% in size
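Chicken DT40 Tdp1-/- cells complemented with human TDP1, screened without camptothecin (DMSO vehicle only), 400 cells/well. Compounds pin-transferred, cells incubated at 37 °C for at least 48 hr. Growth read as ATP-dependent luminescence (CellTiter-Glo, 30 min at RT).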
DT40 TDP1 CPT: growth inhibition of DT40 Tdp1-/-;hTDP1 cells with camptothecin (screen for TDP1 inhibitors); chicken DT40 Tdp1-/-;hTDP1 cells + 20 nM CPT, ATP luminescence, 48 h; Potency, µM (highest dose often 46.2 µM), hits mostly inhibitors; 420,000 compounds, 12% hits; AID 686979; also: nearly all actives have a fitted effect of over 55% in size
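Chicken DT40 Tdp1-/- cells stably complemented with human TDP1 were seeded at 400 cells/well in medium containing 20 nM camptothecin, exposed to pin-transferred compounds, and grown at 37 °C for at least 48 hr. Viability was read as ATP luminescence.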
A number is an active result; 0 = inactive; ? = inconclusive; - = no result shown; [ ] = dose if it differs, or a comment. Only some compounds are listed: those with a hit (about 18% of all), similar ones and a draw of the others. Unless noted, calls follow the shape of the dose curve; as a rule, active = well fitted curve in the direction sought with a large enough effect; inconclusive = small, poorly fitted or top-dose-only effect, or another doubt; inactive = no such curve, though single readings can be large; an effect the other way counts as inactive or inconclusive.

SMILES | HepG2 viability | TDP1 block | TGFb inhibitor | IL-1B inflam inh | TDP1 cell noCPT | DT40 TDP1 CPT
COC(=O)Cc1ccc(OC2(C)CCN(Cc3csc4ccccc34)C2)cc1 (centres undefined) | 0 | - | 0 | 0 | ? | ?
O=C(Nc1ccc2nc3n(c(=O)c2c1)CCCC3)c1cc([N+](=O)[O-])ccc1F | 0 | 0 | ? | -104.9 | 1.84µM | 2.06µM
Cc1cc(C)nc(NC(=O)CSc2nccc(C)n2)n1 | 0 | 0 | 0 | 0 | 0 | 0
COCCNC(=S)N(CCc1c(C)[nH]c2ccc(F)cc12)Cc1ccc(C)cc1 | 0 | - | ? | -72.6 | 18.4µM | ?
Cc1ccc(-c2nc(SCCOc3ccccc3C)n3[nH]c(=O)cc3n2)cc1 | 0 | 0 | 11µM | - | 26µM | 23µM
CCn1c(=NC(=O)c2ccc(S(=O)(=O)N3CCCC3)cc2)sc2cc(Br)ccc21 | 0 | 0 | 0 | - | 0 | ?
Cn1nc(C(F)(F)F)c(C#N)c1N1CCN(c2cccc(C(F)(F)F)c2)CC1 | 0 | 0 | 0 | 0 | ? | ?
C[C@@H]1CN(Cc2nc(-c3ccc(Cl)cc3)no2)C[C@H](C)O1 | 0 | 0 | 0 | 0 | ? | ?
COc1cccc(CNC(=O)Nc2cccs2)c1 | 0 | 0 | 0 | 0 | ? | 7.3µM
O=c1c2c(n3cnnc3n1C1CCCCC1)-c1ccccc1CC21CCCCC1 | 0 | 0 | 0 | 0 | 25.9µM | 20.6µM
O=C(CS(=O)(=O)c1ccccc1)Nc1nnc(-c2cccs2)o1 | 0 | 0 | 0 | 0 | 0 | 0
COc1ccc(C2c3ccc4ccccc4c3Oc3ncn(CCCO)c(=N)c32)cc1OC (centres undefined) | 0 | 0 | 11µM | -55 | 21µM | ?
CN(CC(=O)Nc1ccc(Cl)c(Cl)c1)C(=O)c1ccccc1SCC(=O)N1CCCC1 | 0 | - | ? | 0 | 23.1µM | ?
COc1cc(C(O)c2nc(/C=C/c3ccccc3)cs2)ccc1F (centres undefined) | 0 | - | ? | 0 | ? | 18.4µM
CCc1nc2ccc(C(=O)NCCCN3CCCC3=O)cn2c1N(C)C(=O)COc1ccccc1 | 0 | - | 0 | 0 | 0 | 0
COc1ccccc1NC(=O)CSc1nnnn1-c1ccc2c(c1)OCO2 | 11.2µM | 0 | 0 | 0 | 0 | 0
COC(=O)Cn1cc(C(=O)c2ccco2)c2ccccc21 | 0 | 0 | 0 | 0 | 0 | 0
COc1ccccc1CCn1c(=O)c(-c2cccs2)nc2cncnc21 | - | - | - | - | 0 | 0
CC(OC(=O)c1ccc2c(c1)NC(=O)CS2)C(=O)c1ccc(F)cc1 (centres undefined) | 0 | 0 | 0 | -56 | 0 | 0
Cc1cc2c(cc(C(=O)OC(C(=O)NCc3ccco3)C(C)C)n2C)o1 (centres undefined) | 0 | 0 | 0 | 0 | 18µM | 26µM
CC1CCN(c2cc(=O)n(C3CCCCC3)c(=O)[nH]2)CC1 | 0 | 0 | 0 | 0 | 0 | ?
COc1ccc(-c2sc3ccc(N4CCOCC4)cc3c2C#CC(C)(C)O)cc1 | 0 | 0 | 0 | 0 | 9.2µM | 21µM
C[C@H](NC(=O)c1nc[nH]c1C(=O)N[C@@H](Cc1ccccc1)C(=O)OCc1ccccc1)C(=O)OCc1ccccc1 | 0 | - | ? | 0 | 23µM | ?
CCOc1ccc(NC(=O)CN(C)C(=O)c2cccnc2Sc2ccc(C)c(C)c2)cc1OCC | 0 | 0 | 0 | 0 | 0 | 0
CCc1cccc(C)c1NC(=O)CSc1nnc(N)s1 | 0 | 0[12.3 µM] | 0 | - | 0 | 0
SMILES | HepG2 viability | TDP1 block | TGFb inhibitor | IL-1B inflam inh | TDP1 cell noCPT | DT40 TDP1 CPT
Cc1ccc(N(C(=O)Cn2nnc(-c3ccccc3F)n2)C(C(=O)NC2CCCC2)c2ccncc2)cc1 (centres undefined) | 0 | 0[0.0935 µM] | 0 | 0 | ? | ?
COc1ccccc1NS(=O)(=O)c1cc(NC(=O)c2ccncc2)ccc1N1CCOCC1 | 0 | 0 | 0 | 0 | 12µM | 12µM
O=C(N/N=C/c1ccc(Cl)c([N+](=O)[O-])c1)c1ccc2c(c1)OCCO2 | 0 | - | 0 | 0 | 0 | 0
CC(=O)Nc1ccc(CN2CCc3c([nH]c4ccccc34)C2c2ccccn2)cc1 (centres undefined) | 0 | 0 | 0 | 0 | 21µM | ?
Cc1oc(C)c(C(=O)Nc2ccccc2)c1C | - | 0 | - | - | - | -
CCOC(=O)C1CCN(C(C)=C2C(=O)c3ccccc3C2=O)CC1 | 0 | 0 | 0 | 0 | 0 | 0
CCOc1ccc2nc(N3CCCC(C(=O)NCCCOC)C3)sc2c1 (centres undefined) | 0 | 0 | 0 | - | 18µM | 16µM
COc1ccc(N(Cc2ccccc2)S(=O)(=O)c2ccc(C)cc2)cc1 | 0 | 0 | 0 | 0 | ? | 0
COc1ccc(/C=C/CN2CCN(Cc3ccc(F)cc3)C(CCO)C2)cc1 (centres undefined) | 0 | 0 | 0 | -55 | 29µM | ?
COc1ccc(NC(=O)CN2C(=O)C(=O)c3ccccc32)c(OC)c1 | 0 | 0 | ? | - | 6.5µM | 4.1µM
COc1ccc(-c2nc(CCl)cs2)cc1OC | 0 | 0 | 0 | 0 | 12µM | 4.6µM
CC(O)CCCCCCC/C=C/C=C/C(N)=O (centres undefined) | - | 0[21 µM] | - | - | - | -
Cc1cccc(-n2nc3c(c2NC(=O)C(C)C)CS(=O)(=O)C3)c1C | 0 | - | 0 | 0 | 0 | 0
COc1cc(-c2nnc(SCC(=O)c3ccccc3)o2)cc(OC)c1OC | 0 | 0 | ? | 0 | ? | ?
COc1ccc(-c2cc(C(F)(F)F)nc(S(=O)(=O)CCC(=O)N3CCOCC3)n2)cc1 | 0 | 0 | 0 | -118 | 12µM | 6.5µM
CCc1ccccc1NC(=S)N(Cc1ccc(C(=O)O)cc1)Cc1ccc(OC)c(OC)c1 | 0 | 0 | 0 | 0 | 0 | 0
CC(=O)c1cc(-c2ccccc2)n(CC(=O)NC2CCCCCC2)c1C | 0 | 0 | ? | - | ? | ?
CCOC(=O)c1ccc(NC2c3ccccc3C(=O)N2c2cccnc2)cc1 (centres undefined) | 0 | 0 | 0 | 0 | 10µM | 12µM
COC(=O)c1sccc1-c1ccc(C(=O)Nc2cccc(Cl)c2)o1 | 0 | 0 | 0 | 0 | 23.1µM | ?
O=C(c1cnn2cccnc12)N1CCOc2ccc(C(O)C(c3ccccc3)c3ccccc3)cc2C1 (centres undefined) | - | - | - | - | ? | 0[9.04 µM]

Screening data deposited in PubChem BioAssay by National Center for Advancing Translational Sciences (NCATS).
